PubChem BioAssay (Tox21)
Records with an inconclusive call do not appear. Calls of active or inactive are those of the source. Unless noted, the call rests on the fitted dose curve; in most records, active means well fitted curve in the direction sought with a large enough effect in the repeat runs; inconclusive means weak or mixed curves; inactive means no such curve, though single readings can be large; an effect the other way counts as inactive or inconclusive.

Key:
[1] = qHTS assay for small molecule agonists of the p53 signaling pathway (AID 651631; calls by dose curve; further: nearly all actives have a fitted effect of over 15% in size)
Outline: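 p53RE-bla HCT-116 cells; compounds 16 h, 37 °C; LiveBLAzer B/G FRET substrate 2 h RT; fluorescence intensity read-out, qHTS format.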

[2] = qHTS assay for small molecules that induce genotoxicity in human embryonic kidney cells expressing luciferase-tagged ATAD5 (AID 651632); further: nearly all actives have a fitted effect of over 15% in size
Outline: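 Reporter cells (HEK293T) express luciferase-tagged ATAD5, a protein that accumulates after DNA damage. Treat 16 hr at 37C/5% CO2, add Amplite, wait 30 min at RT, and read luminescence.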

[3] = qHTS assay for small molecule agonists of the p53 signaling pathway - cell viability (AID 651633; calls by dose curve;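 further: p53RE-bla HCT reporter cells with a stable beta-lactamase p53 reporter; series mostly up to about 83 µM; nearly all actives have a fitted effect of over 30% in size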)
Outline: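 p53RE-bla cells, seeded at 4,000 per well and rested 5 h at 37 C/5% CO2, received compounds in DMSO for 16 h at 37 C. CellTiter-Glo was then added, and luminescence was read after 30 min at room temperature to gauge cytotoxicity.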

[4] = qHTS assay for small molecule disruptors of the mitochondrial membrane potential - cell viability (AID 720634; calls by dose curve;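 further: human HepG2 liver cancer cells; series mostly up to about 83 µM; nearly all actives have a fitted effect of over 20% in size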)
Outline: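 Measuring cytotoxicity alongside mitochondrial potential, the screen quantified ATP by luminescence in HepG2 cells after 1 hr compound incubation and a 30 min room-temperature CellTiter-Glo step.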

[5] = qHTS assay to test for compound auto fluorescence at 590 nm (red) in HepG2 cells (AID 720674)
Outline: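 Compound auto-fluorescence is scored relative to Rose Bengal sodium, measured at 540/590 nm in live HepG2 cultures after 1 hr compound contact (37 C, 5% CO2).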

[6] = qHTS assay to test for compound auto fluorescence at 535 nm (green) in HepG2 cells (AID 720675)
[7] = qHTS assay to test for compound auto fluorescence at 460 nm (blue) in HEK293 cells (AID 720678)
Outline: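 Measured: blue fluorescence (Ex 405/Em 460 nm) of compound-treated HEK293 cells, incubated overnight at 37C with 5% CO2 and scaled to triamterene equivalents.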

[8] = qHTS assay to test for compound auto fluorescence at 590 nm (red) in HEK293 cells (AID 720679)
Outline: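 Using HEK293 cells at 2,000 per well, the screen added 23 nL of each compound after cell attachment and incubated overnight (37C, 5% CO2). The plate reader then captured red-label fluorescence, Ex/Em 540/590nm.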

[9] = qHTS assay to test for compound auto fluorescence at 535 nm (green) in HEK293 cells (AID 720680)
[10] = qHTS assay to test for compound auto fluorescence at 460 nm (blue) in HEK293 cell free culture (AID 720681)
Outline: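 Test compounds were pinned into cell-free culture medium (DMEM with 10% FBS) and fluorescence was read directly at Ex/Em 405/460 nm. Signals were expressed as fluorescence equivalents of triamterene, with DMSO vehicle as control.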

[11] = qHTS assay to test for compound auto fluorescence at 535 nm (green) in HEK293 cell free culture (AID 720682)
Outline: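 Cell-free medium (DMEM, 10% FBS) receives compound or DMSO by pintool. Plate read directly at Ex 485/Em 535 nm. Signal converted to fluorescein equivalency.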

[12] = qHTS assay to test for compound auto fluorescence at 590 nm (red) in HEK293 cell free culture (AID 720683)
Outline: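 Tox21 10K library compounds were pinned into cell-free DMEM with 10% FBS and fluorescence was read at excitation 540 nm. Activity is expressed as Rose Bengal sodium equivalency.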

[13] = qHTS assay to test for compound auto fluorescence at 590 nm (red) in HepG2 cell free culture (AID 720684)
Outline: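 Measured in medium alone (MEM containing 10% FBS) following pintool addition of compound; emission at 590 nm with 540 nm excitation, referenced to Rose Bengal sodium.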

[14] = qHTS assay to test for compound auto fluorescence at 460 nm (blue) in HepG2 cell free culture (AID 720685)
Outline: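 Compound (23 nL) or DMSO pinned into cell-free MEM with 10% FBS; blue fluorescence read at 405/460 nm excitation/emission, expressed as auto-fluorescence equivalency to triamterene.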

[15] = qHTS assay to test for compound auto fluorescence at 535 nm (green) in HepG2 cell free culture (AID 720686)
[16] = qHTS assay to test for compound auto fluorescence at 460 nm (blue) in HepG2 cells (AID 720687)
Outline: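 Cells (2,000/well in MEM with 10% FBS) attached overnight at 37 C, then were exposed to compound or DMSO for 1 hr at 37 C, 5% CO2. Fluorescence read at Ex/Em 405/460 nm, expressed as triamterene-equivalent signal.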

[17] = qHTS assay for small molecules that induce genotoxicity in human embryonic kidney cells expressing luciferase-tagged ATAD5 - cell viability (AID 651634; calls by dose curve; further: nearly all actives have a fitted effect of over 25% in size)
Outline: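 Seeding of 2,000 HEK293T ATAD5-luciferase cells per well preceded pin-tool compound transfer. Plates sat 15.5 hr at 37C under 5% CO2, then fluorescence was read after 30 min with CellTiter-Fluor.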

[18] = qHTS assay for small molecule disruptors of the mitochondrial membrane potential (AID 720635)
Outline: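 HepG2 cells (2,000/well) attached overnight at 37C, then took compound for 1 hr at 37C, 5% CO2. Mito-MPS dye was added for 30 min; fluorescence was read at 490/535 nm (monomers) and 540/590 nm (aggregates).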

[19] = target: Glucocorticoid receptor (Homo sapiens) (UniProt P04150); assay: qHTS assay to identify small molecule agonists of the glucocorticoid receptor (GR) signaling pathway (AID 720691; active means well fitted activation curve with a large enough effect in the signal ratio in the repeat runs, not every such curve was filed as active; the % refers to the signal ratio)
Outline: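 Reporter read-out: fluorescence intensity following 2 h room-temperature LiveBLAzer B/G FRET substrate loading. Prior step: GR-bla HeLa cells held 4 h, then treated 18 h at 37 C.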

[20] = target: Glucocorticoid receptor (Homo sapiens) (UniProt P04150); assay: qHTS assay to identify small molecule antagonists of the glucocorticoid receptor (GR) signaling pathway (AID 720692; active means well fitted inhibition curve with a large enough effect in the signal ratio in the repeat runs, not every such curve was filed as active; the % refers to the signal ratio)
Outline: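 Dexamethasone (5 nM final) stimulated a stably integrated GRE-beta-lactamase reporter in HeLa cells during 18 h co-incubation with compounds; signal was quantified as fluorescence intensity of B/G FRET substrate after 2 h.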

Measured: Potency

Glucocorticoid receptor (Homo sapiens), sequence (P04150 whole entry, looked up): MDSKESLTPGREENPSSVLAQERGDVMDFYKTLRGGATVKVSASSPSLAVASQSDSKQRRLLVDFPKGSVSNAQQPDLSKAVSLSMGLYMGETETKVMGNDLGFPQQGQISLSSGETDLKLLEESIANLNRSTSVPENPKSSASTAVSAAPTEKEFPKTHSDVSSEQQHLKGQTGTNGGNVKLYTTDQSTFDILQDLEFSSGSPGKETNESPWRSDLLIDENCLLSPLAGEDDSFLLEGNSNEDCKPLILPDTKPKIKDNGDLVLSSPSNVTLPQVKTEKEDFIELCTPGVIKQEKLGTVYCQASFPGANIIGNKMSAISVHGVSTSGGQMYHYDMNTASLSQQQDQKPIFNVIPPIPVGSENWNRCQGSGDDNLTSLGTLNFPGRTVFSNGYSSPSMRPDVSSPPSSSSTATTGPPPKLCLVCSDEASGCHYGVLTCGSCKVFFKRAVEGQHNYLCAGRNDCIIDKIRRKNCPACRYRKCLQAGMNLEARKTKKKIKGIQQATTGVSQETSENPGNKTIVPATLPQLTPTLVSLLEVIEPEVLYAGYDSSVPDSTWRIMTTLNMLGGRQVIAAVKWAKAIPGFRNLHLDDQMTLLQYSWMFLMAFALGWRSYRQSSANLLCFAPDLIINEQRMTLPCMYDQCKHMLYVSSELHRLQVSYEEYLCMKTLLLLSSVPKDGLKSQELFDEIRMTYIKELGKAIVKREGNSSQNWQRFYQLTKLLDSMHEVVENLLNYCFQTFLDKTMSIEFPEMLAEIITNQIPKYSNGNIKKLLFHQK

O=C(CCl)NCO
inactive: [1] | [2] | [3] | [4] | [5] | [6] | [7] | [8] | [9] | [10] | [11] | [12] | [13] | [14] | [15] | [16]

C=C(Cl)CSC(=S)N(CC)CC
inactive: [1] | [2] | [17] | [4] | [5] | [6] | [7] | [8] | [9] | [10] | [11] | [12] | [13] | [14] | [15] | [16]

CC(C)(C1CCC(O)CC1)C1CCC(O)CC1 (stereo not given)
inactive: [1] | [2] | [17] | [4] | [5] | [6] | [7] | [8] | [9] | [10] | [11] | [12] | [13] | [14] | [15] | [16]

COP(=O)(O)OC
inactive: [1] | [2] | [3] | [4] | [18] | [6] | [7] | [8] | [9] | [10] | [11] | [12] | [13] | [15] | [16] | [19] | [20]

CCCC(C)(COC(N)=O)COC(N)=O
inactive: [1] | [2] | [3] | [4] | [18] | [5] | [6] | [7] | [8] | [9] | [10] | [11] | [12] | [13] | [14] | [15] | [16] | [19]

C=C1CC[C@@]2(O)[C@H]3Cc4ccc(O)c5c4[C@@]2(CCN3CC2CC2)[C@H]1O5
inactive: [1] | [2] | [3] | [4] | [18] | [7] | [8] | [9] | [10] | [11] | [12] | [13] | [15] | [16] | [19]

NC(=O)CS(=O)C(c1ccccc1)c1ccccc1 (stereo not given)
inactive: [1] | [2] | [3] | [4] | [6] | [7] | [8] | [9] | [10] | [11] | [12] | [13] | [14] | [15] | [16] | [19] | [20]
